Targets with the largest changes are over-represented here; the source holds about 21,000 in all.
Compound: Cc1cc(ccc1-c1ccccc1)C(=O)N1CCCN(CC1)C(=O)CCl [compound 10]
Experiment: probe-labelled cysteine peptide fold change vs DMSO (competition) (log2 fold change); higher = less target engagement (more negative = stronger competition)
Details: THP-1, incubation time: 4 h
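Further: competitive profiling in live THP-1 cells: cysteine peptides tagged with an iodoacetamide desthiobiotin (IA-DTB) probe, intensity after compound treatment relative to DMSO-treated cells.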

UniProt Q8WY54, sequence (Q8WY54 whole entry): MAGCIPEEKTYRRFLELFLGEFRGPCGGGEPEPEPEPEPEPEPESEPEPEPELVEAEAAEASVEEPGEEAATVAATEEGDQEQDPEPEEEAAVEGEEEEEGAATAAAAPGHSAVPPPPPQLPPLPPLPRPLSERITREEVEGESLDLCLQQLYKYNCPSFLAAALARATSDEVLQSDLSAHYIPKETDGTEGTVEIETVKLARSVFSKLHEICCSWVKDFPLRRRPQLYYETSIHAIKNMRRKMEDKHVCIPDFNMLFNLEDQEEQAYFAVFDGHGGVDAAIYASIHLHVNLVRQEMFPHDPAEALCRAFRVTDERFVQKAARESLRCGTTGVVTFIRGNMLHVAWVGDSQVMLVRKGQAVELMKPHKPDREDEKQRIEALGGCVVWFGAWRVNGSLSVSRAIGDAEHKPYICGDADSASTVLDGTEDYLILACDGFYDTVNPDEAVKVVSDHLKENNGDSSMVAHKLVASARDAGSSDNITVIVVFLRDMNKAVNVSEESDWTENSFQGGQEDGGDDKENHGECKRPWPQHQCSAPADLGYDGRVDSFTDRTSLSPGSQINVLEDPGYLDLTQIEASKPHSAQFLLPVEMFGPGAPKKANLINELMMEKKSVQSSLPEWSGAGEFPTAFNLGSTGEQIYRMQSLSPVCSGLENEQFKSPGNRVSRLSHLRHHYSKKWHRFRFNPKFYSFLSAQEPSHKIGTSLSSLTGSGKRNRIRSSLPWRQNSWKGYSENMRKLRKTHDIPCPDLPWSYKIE
UniProt P53041, sequence (P53041 whole entry, looked up, other chains not shown): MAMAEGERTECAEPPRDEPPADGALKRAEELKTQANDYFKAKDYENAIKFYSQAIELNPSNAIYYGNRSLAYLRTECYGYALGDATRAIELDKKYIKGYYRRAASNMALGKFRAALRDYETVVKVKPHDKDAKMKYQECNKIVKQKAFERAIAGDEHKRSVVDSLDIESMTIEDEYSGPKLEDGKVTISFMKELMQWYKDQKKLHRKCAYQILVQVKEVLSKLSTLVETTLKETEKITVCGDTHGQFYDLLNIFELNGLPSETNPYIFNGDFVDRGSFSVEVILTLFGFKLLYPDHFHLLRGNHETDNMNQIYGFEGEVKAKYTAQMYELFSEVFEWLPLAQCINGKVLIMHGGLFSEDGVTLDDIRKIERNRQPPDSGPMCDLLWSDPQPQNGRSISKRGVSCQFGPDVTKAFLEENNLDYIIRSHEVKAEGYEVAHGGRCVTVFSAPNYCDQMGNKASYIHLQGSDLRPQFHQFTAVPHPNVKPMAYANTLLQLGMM
UniProt Q9UP65, sequence (Q9UP65 whole entry): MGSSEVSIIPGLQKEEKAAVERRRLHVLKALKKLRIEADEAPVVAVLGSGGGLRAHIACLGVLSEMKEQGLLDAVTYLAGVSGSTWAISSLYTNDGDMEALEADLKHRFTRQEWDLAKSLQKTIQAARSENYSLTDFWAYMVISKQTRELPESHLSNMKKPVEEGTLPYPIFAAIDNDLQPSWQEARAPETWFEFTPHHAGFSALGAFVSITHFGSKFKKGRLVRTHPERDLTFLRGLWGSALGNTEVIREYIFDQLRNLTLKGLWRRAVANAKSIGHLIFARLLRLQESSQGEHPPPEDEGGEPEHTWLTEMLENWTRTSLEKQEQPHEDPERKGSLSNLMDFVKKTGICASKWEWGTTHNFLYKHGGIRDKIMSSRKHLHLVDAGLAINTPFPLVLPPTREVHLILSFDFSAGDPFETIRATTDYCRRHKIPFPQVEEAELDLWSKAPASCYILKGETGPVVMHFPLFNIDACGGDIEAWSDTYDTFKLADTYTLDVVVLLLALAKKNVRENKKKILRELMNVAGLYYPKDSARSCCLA
UniProt P29590, sequence (P29590 whole entry, looked up): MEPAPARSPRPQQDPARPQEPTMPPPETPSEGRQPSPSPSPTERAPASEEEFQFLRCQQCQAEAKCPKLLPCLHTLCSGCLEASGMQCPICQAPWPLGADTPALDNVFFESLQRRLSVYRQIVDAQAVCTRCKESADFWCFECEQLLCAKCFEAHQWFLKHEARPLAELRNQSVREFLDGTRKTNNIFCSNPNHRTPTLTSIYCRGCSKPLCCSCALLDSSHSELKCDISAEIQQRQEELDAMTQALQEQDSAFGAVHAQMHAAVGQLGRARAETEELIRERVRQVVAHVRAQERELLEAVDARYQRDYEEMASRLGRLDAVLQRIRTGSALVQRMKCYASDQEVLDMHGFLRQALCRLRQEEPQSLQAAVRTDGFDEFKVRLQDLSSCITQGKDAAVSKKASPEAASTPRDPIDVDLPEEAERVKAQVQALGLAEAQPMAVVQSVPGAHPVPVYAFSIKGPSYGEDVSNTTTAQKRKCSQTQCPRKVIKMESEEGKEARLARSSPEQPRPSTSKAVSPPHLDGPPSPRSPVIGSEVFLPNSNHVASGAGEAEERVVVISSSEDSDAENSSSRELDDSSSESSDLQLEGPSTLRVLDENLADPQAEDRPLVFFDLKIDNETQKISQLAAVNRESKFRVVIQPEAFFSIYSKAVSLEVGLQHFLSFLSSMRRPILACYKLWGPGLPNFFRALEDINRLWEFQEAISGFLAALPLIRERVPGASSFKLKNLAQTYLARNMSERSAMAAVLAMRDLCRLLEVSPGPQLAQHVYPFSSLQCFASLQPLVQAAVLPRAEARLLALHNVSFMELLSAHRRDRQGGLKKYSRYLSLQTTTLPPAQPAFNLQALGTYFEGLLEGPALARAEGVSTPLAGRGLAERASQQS
UniProt Q15084, sequence (Q15084 whole entry, looked up): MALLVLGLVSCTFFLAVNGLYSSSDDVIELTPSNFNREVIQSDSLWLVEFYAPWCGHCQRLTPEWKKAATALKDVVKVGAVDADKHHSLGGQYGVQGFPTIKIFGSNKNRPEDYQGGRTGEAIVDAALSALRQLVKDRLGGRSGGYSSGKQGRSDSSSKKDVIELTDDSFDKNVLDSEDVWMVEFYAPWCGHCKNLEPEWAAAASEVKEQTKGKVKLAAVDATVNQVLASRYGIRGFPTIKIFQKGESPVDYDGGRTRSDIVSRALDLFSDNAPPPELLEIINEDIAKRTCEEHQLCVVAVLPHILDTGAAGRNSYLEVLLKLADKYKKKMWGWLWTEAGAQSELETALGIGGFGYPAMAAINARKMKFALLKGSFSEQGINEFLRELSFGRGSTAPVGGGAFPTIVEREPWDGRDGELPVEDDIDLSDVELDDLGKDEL
UniProt Q9HBE1, sequence (Q9HBE1 whole entry, looked up): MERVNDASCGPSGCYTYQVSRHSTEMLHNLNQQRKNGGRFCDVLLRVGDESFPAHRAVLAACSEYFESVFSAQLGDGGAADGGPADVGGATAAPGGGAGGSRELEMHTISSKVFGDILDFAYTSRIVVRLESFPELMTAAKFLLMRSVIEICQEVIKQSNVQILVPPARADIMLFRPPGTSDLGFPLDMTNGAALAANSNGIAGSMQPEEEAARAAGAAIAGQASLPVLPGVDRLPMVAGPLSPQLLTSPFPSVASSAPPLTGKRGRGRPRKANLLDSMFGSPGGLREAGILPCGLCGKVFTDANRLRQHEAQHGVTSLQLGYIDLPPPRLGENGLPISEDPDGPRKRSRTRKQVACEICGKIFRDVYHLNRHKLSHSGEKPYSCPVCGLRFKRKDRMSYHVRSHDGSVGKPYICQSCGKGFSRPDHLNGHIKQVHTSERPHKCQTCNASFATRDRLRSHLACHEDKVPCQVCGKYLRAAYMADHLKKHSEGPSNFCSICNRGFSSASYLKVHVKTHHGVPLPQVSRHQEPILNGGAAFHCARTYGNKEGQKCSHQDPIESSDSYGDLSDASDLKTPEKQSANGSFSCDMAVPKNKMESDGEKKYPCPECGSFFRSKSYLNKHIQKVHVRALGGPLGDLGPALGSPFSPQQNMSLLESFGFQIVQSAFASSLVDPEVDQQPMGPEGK
UniProt P46020, sequence (P46020 whole entry, looked up): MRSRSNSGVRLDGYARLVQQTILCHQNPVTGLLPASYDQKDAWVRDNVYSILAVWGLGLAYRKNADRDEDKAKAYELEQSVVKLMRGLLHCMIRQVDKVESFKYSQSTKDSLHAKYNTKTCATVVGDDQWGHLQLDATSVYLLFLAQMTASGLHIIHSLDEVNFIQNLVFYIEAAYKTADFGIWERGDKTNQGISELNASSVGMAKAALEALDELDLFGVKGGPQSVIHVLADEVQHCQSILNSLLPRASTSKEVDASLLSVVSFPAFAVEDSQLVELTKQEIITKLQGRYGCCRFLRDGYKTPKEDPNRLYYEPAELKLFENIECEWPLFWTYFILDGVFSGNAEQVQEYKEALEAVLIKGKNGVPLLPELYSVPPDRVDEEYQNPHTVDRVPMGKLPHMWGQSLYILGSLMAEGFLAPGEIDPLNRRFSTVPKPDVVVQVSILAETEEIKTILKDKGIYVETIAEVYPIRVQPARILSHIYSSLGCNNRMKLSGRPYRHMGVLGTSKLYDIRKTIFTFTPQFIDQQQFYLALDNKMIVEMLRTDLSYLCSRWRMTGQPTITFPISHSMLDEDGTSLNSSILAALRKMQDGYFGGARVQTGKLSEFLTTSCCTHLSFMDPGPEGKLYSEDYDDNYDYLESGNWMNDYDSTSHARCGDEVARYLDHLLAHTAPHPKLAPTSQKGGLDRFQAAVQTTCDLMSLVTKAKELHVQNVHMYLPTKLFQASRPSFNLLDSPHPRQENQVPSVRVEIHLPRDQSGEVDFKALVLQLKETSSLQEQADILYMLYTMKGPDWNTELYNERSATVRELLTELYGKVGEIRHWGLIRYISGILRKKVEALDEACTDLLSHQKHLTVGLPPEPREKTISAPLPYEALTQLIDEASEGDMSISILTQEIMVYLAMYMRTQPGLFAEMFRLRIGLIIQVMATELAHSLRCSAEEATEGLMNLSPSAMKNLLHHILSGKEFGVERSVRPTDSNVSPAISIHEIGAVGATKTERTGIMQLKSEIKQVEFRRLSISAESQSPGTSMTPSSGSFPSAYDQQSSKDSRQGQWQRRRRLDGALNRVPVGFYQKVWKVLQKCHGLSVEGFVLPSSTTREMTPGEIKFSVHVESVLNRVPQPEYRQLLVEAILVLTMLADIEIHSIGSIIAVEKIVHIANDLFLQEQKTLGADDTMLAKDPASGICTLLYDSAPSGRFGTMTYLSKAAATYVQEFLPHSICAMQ

For “PDIA4_P13667_555+558_DVLIEFYAPWCGHCK<|>PDIA3_P30101_406+409_DVLIEFYAPWCGHCK (UniProt P30101+P13667)”, which “probe-labelled cysteine peptide fold change” value (10 µM) is on record?
Its value is -0.251.

What about the “probe-labelled cysteine peptide fold change” value (50 µM) of the same target?
The value was -1.15.

With “PLEKHF2_Q9H8W4_219_ICDFCYDLLSAGDMATCQPAR (UniProt Q9H8W4)” as the target, how does the “probe-labelled cysteine peptide fold change” value (10 µM) read?
Its value is -0.498.

And the “probe-labelled cysteine peptide fold change” value (50 µM)?
The value was -0.228.

Which “probe-labelled cysteine peptide fold change” value (10 µM) does the source give for “PPP5D1_E7EU14_47_YQECNK<|>PPP5C_P53041_139_YQECNK (UniProt P53041+E7EU14)” here?
The value was 0.0409.

And the “probe-labelled cysteine peptide fold change” value (50 µM)?
Its value is -0.0811.

Which “probe-labelled cysteine peptide fold change” value (10 µM) does the source give for “PPP1CC_P36873_140_IYGFYDECKR<|>PPP1CA_P62140_140_IYGFYDECKR (UniProt P62140+P36873)” here?
Its value is 0.0922.

And the “probe-labelled cysteine peptide fold change” value (50 µM)?
The value was 0.0296.

How did the “probe-labelled cysteine peptide fold change” value (10 µM) turn out when “PML_P29590_479+484_CSQTQCPR (UniProt P29590)” was run?
The value was -0.494.

What about the “probe-labelled cysteine peptide fold change” value (50 µM) of the same target?
The value was -1.17.

What does the source list for “PGGT1B_P53609_162_ALQLEDGSFCAVPEGSENDMR (UniProt P53609)”?
probe-labelled cysteine peptide fold change (10 µM): -0.0186; probe-labelled cysteine peptide fold change (50 µM): -0.573

Which results are given for “POLR2K_P53803_22_QQPMIYICGECHTENEIK (UniProt P53803)”?
probe-labelled cysteine peptide fold change (10 µM): -0.0834; probe-labelled cysteine peptide fold change (50 µM): -0.286

Which results are given for “PHKA1_P46020_238_GGPQSVIHVLADEVQHCQSILNSLLPR (UniProt P46020)”?
probe-labelled cysteine peptide fold change (10 µM): 0.143; probe-labelled cysteine peptide fold change (50 µM): -0.161

With “PEX6_Q13608_564_HLLLNEDPLNSCPPLMVVATTSR (UniProt Q13608)” as the target, how does the “probe-labelled cysteine peptide fold change” value (10 µM) read?
The value was 0.0661.

What about the “probe-labelled cysteine peptide fold change” value (50 µM) of the same target?
The value was 0.052.

Which “probe-labelled cysteine peptide fold change” value (10 µM) does the source give for “PATZ1_Q9HBE1_610_KYPCPECGSFFR (UniProt Q9HBE1)” here?
Its value is 0.149.

What about the “probe-labelled cysteine peptide fold change” value (50 µM) of the same target?
Its value is 0.151.

For “PGK1_P00558_367+379_GCITIIGGGDTATCCAK (UniProt P00558)”, which “probe-labelled cysteine peptide fold change” value (10 µM) is on record?
Its value is 0.296.

What about the “probe-labelled cysteine peptide fold change” value (50 µM) of the same target?
Its value is -0.173.

Which results are given for “PDIA4_P13667_91+94_DTVLLEFYAPWCGHCK (UniProt P13667)”?
probe-labelled cysteine peptide fold change (10 µM): -0.227; probe-labelled cysteine peptide fold change (50 µM): -1.17

How did the “probe-labelled cysteine peptide fold change” value (10 µM) turn out when “PLA2G4C_Q9UP65_351_KTGICASK (UniProt Q9UP65)” was run?
The value was -0.289.

And the “probe-labelled cysteine peptide fold change” value (50 µM)?
The value was -1.38.

With “PLXNB2_O15031_1149_TLTETDLYCEPPEVQPPPK (UniProt O15031)” as the target, how does the “probe-labelled cysteine peptide fold change” value (10 µM) read?
Its value is -0.174.

What about the “probe-labelled cysteine peptide fold change” value (50 µM) of the same target?
Its value is -0.00622.

Which results are given for “PINX1_Q96BK5_94_NNHLGLGATINNEDNWIAHQDDFNQLLAELNTCHGQETTDSSDKK (UniProt Q96BK5)”?
probe-labelled cysteine peptide fold change (10 µM): 0.15; probe-labelled cysteine peptide fold change (50 µM): 0.124

“PPP4C_P60510_193_KQEVPHDGPMCDLLWSDPEDTTGWGVSPR (UniProt P60510)” was tested. Which “probe-labelled cysteine peptide fold change” value (10 µM) did it give?
Its value is -0.0839.

What about the “probe-labelled cysteine peptide fold change” value (50 µM) of the same target?
Its value is -0.279.

With “PHGDH_O43175_18_VLISDSLDPCCR (UniProt O43175)” as the target, how does the “probe-labelled cysteine peptide fold change” value (10 µM) read?
The value was -0.444.

What about the “probe-labelled cysteine peptide fold change” value (50 µM) of the same target?
The value was -0.677.

Which results are given for “PIBF1_Q8WXW3_334_CAHEEDRLER (UniProt Q8WXW3)”?
probe-labelled cysteine peptide fold change (10 µM): 0.47; probe-labelled cysteine peptide fold change (50 µM): 1.41

Which results are given for “PCCA_P05165_398_INGWAVECR (UniProt P05165)”?
probe-labelled cysteine peptide fold change (10 µM): 0.181; probe-labelled cysteine peptide fold change (50 µM): 0.357

For “PIK3C2A_O00443_541_HLYQIEKPCK (UniProt O00443)”, which “probe-labelled cysteine peptide fold change” value (10 µM) is on record?
The value was -0.457.

What about the “probe-labelled cysteine peptide fold change” value (50 µM) of the same target?
Its value is -1.29.

Which “probe-labelled cysteine peptide fold change” value (10 µM) does the source give for “PPP4R2_Q9NY27_30_EVCPVLDQFLCHVAK (UniProt Q9NY27)” here?
Its value is 0.0564.

What about the “probe-labelled cysteine peptide fold change” value (50 µM) of the same target?
The value was -0.311.

Which “probe-labelled cysteine peptide fold change” value (10 µM) does the source give for “PPP6C_O00743_129_QITQVYGFYDECQTK (UniProt O00743)” here?
Its value is 0.0334.

What about the “probe-labelled cysteine peptide fold change” value (50 µM) of the same target?
Its value is 0.309.

What does the source list for “POP1_Q99575_745_RSEVPCAPMPK (UniProt Q99575)”?
probe-labelled cysteine peptide fold change (10 µM): -0.238; probe-labelled cysteine peptide fold change (50 µM): -0.307

“POLR2A_P24928_451_HMCDGDIVIFNR (UniProt P24928)” was tested. Which “probe-labelled cysteine peptide fold change” value (10 µM) did it give?
The value was -0.0734.

What about the “probe-labelled cysteine peptide fold change” value (50 µM) of the same target?
The value was -0.107.

How did the “probe-labelled cysteine peptide fold change” value (10 µM) turn out when “PPM1E_Q8WY54_307_QEMFPHDPAEALCR (UniProt Q8WY54)” was run?
The value was -0.144.

And the “probe-labelled cysteine peptide fold change” value (50 µM)?
Its value is -0.28.

Which results are given for “PGK1_P00558_316_TGQATVASGIPAGWMGLDCGPESSK (UniProt P00558)”?
probe-labelled cysteine peptide fold change (10 µM): -0.217; probe-labelled cysteine peptide fold change (50 µM): 0.0673

How did the “probe-labelled cysteine peptide fold change” value (10 µM) turn out when “PM20D2_Q8IYS1_14_MRPGGERPVEGGACNGR (UniProt Q8IYS1)” was run?
The value was -0.16.

What about the “probe-labelled cysteine peptide fold change” value (50 µM) of the same target?
Its value is -0.608.

“PDCD6IP_Q8WUM4_691_CSDIVFAR (UniProt Q8WUM4)” was tested. Which “probe-labelled cysteine peptide fold change” value (10 µM) did it give?
The value was -0.00307.

And the “probe-labelled cysteine peptide fold change” value (50 µM)?
Its value is -0.0695.

What does the source list for “PDIA4_P13667_555_DVLIEFYAPWCGHCK<|>PDIA3_P30101_406_DVLIEFYAPWCGHCK (UniProt P30101+P13667)”?
probe-labelled cysteine peptide fold change (10 µM): -0.287; probe-labelled cysteine peptide fold change (50 µM): -1.09

Which results are given for “PDIA6_Q15084_291_RTCEEHQLCVVAVLPHILDTGAAGR (UniProt Q15084)”?
probe-labelled cysteine peptide fold change (10 µM): 0.0625; probe-labelled cysteine peptide fold change (50 µM): -0.132

With “PLXNB2_O15031_1504+1506_GQPCSCWPRPDSVVLEWRPGSTAQILSDLDLTSQR (UniProt O15031)” as the target, how does the “probe-labelled cysteine peptide fold change” value (10 µM) read?
The value was -0.0809.

What about the “probe-labelled cysteine peptide fold change” value (50 µM) of the same target?
Its value is -0.762.
